# PubChem BioAssay (EPA / NIEHS)
# The source made the active and inactive calls. The calls were made as follows: active = hit-call score of the fitted dose curve at least 0.9, where 1 is the maximum; inactive = score below 0.9.
# How the values were obtained:
# [1] = molecular target: Bile acid receptor (Homo sapiens) (UniProt Q96RI1); experiment: ATG_IR1_CIS: Attagene CIS-FACTORIAL HepG2 Assay for human Nuclear Receptor Subfamily 1 Group H Member 4 (NR1H4), IR1 submotif (AID 2282946); details: IR1 reporter transcription, actives raise or lower the signal
# Summary of the method: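 HepG2 cells transiently transfected with multiple cis-promoter-driven reporter units to measure endogenous transcription factor activity; 24 h exposure. Reporter mRNA read by RT-PCR, FAM labelling, HpaI digestion and capillary electrophoresis. Bidirectional fit versus DMSO.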
# [2] = ATG_GRE_CIS: Attagene CIS-FACTORIAL HepG2 Assay for human Glucocorticoid Response Elements (GRE) (AID 2282947); details: HepG2 GRE cis-reporter, Attagene multiplex mRNA; actives raise or lower the signal
# Summary of the method: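 Endogenous transcription factor activity is read through cis-element reporter constructs transiently transfected into HepG2 cells. After 24 h treatment, labelled RT-PCR products are resolved by capillary electrophoresis; DMSO sets baseline for bidirectional curve fitting.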
# [3] = ATG_ISRE_CIS: Attagene CIS-FACTORIAL HepG2 Assay for human Interferon Regulatory Factor 1 (IRF1) binding to an Interferon-Stimulated Response Element (ISRE) (AID 2282948); details: HepG2 ISRE cis-reporter (Attagene), mRNA transcription readout; actives raise or lower the signal
# Summary of the method: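 Quantitation relies on labelled RT-PCR fragments separated by capillary electrophoresis. Human HepG2 cells bearing cis-promoter reporter constructs were treated 24 h; DMSO served as baseline for bidirectional fitting.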
# [4] = ATG_M_32_CIS: Attagene CIS-FACTORIAL HepG2 Assay for M32 Transcription Factor (Internal Marker) (AID 2282949); details: HepG2 Attagene cis-factorial M32 reporter, mRNA; actives raise or lower the signal;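 also: background control marker of the multiplexed CIS panel rather than a real target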
# Summary of the method: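 Internal background marker read-out: RT-PCR/capillary electrophoresis fluorescence of reporter transcripts from transiently transfected HepG2 cells after 24 h chemical exposure. Activity fitted bidirectionally relative to DMSO negative control.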
# [5] = ATG_M_06_CIS: Attagene CIS-FACTORIAL HepG2 Assay for M06 Transcription Factor (Internal Marker) (AID 2282950); details: HepG2 Attagene CIS-FACTORIAL M06 internal marker reporter; actives raise or lower the signal
# Summary of the method: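 Steps: transfect HepG2 with multiplexed cis-element reporter constructs; dose chemical 24 h; extract RNA with DNase treatment; reverse-transcribe, PCR-amplify, 6-FAM label, HpaI digest; separate fragments by capillary electrophoresis. Activity fitted both directions versus DMSO.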
# [6] = molecular target: Hypoxia-inducible factor 1-alpha (Homo sapiens) (UniProt Q16665); experiment: ATG_HIF1a_CIS: Attagene CIS-FACTORIAL HepG2 Assay for human Hypoxia Inducible Factor 1 (HIF1A) (AID 2282951); details: HepG2 Attagene cis-factorial HIF1a reporter transcription; actives raise or lower the signal
# Summary of the method: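 Dosed 24 h, transfected HepG2 cells yielded total RNA whose reporter transcripts were RT-PCR-amplified and sized by capillary electrophoresis using fluorescent labelling; DMSO defined baseline, with gain and loss of signal both fitted.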
# [7] = molecular target: Hepatocyte nuclear factor 6 (Homo sapiens) (UniProt Q9UBC0); experiment: ATG_HNF6_CIS: Attagene CIS-FACTORIAL HepG2 Assay for human Hepatocyte Nuclear Factor 6 (HNF6) (AID 2282952); details: HepG2 Attagene cis-factorial HNF6 reporter transcription; actives raise or lower the signal
# Summary of the method: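 HepG2 cells transiently transfected with cis-element-driven multiplexed reporter units measuring endogenous transcription factor activity. After 24 h exposure, reporter mRNA quantified by RT-PCR, FAM-labelled fragments and capillary electrophoresis; bidirectional fitting versus DMSO.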
# [8] = molecular target: Heat shock factor protein 1 (Homo sapiens) (UniProt Q00613); experiment: ATG_HSE_CIS: Attagene CIS-FACTORIAL HepG2 Assay for human Heat Shock Transcription Factor 1 (HSE) (AID 2282953); details: HepG2 HSE cis-reporter, Attagene RNA transcription; actives raise or lower the signal
# Summary of the method: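 Cells were transfected with cis-element-driven reporter constructs, dosed for 24 h, then total RNA was reverse-transcribed and reporter cDNA amplified, FAM-labelled and digested with HpaI. Fragments were resolved by capillary electrophoresis; gain or loss was fitted against DMSO.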
# [9] = ATG_MRE_CIS: Attagene CIS-FACTORIAL HepG2 Assay for human Metal Responsive Element (MRE) (AID 2282954); details: HepG2 MRE cis-reporter transcription, Attagene multiplex; actives raise or lower the signal
# Summary of the method: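 Fluorescent reporter fragments separated by capillary electrophoresis give mRNA induction for the MRE unit after 24 h treatment of transfected HepG2 cells. Endogenous transcription-factor activity is read; DMSO serves as negative control and baseline.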
# [10] = ATG_PBREM_CIS: Attagene CIS-FACTORIAL HepG2 Assay for human Phenobarbital-responsive Enhancer Module (PBREM) (AID 2282955); details: HepG2 PBREM cis-reporter, Attagene multiplexed transcription; actives raise or lower the signal
# Summary of the method: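 Transfected liver-derived HepG2 cells exposed 24 h; PBREM reporter transcript quantified via RT-PCR and capillary electrophoresis, with activity in either direction referenced to DMSO.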
# Chain of Bile acid receptor (Homo sapiens) (Q96RI1 whole entry, looked up): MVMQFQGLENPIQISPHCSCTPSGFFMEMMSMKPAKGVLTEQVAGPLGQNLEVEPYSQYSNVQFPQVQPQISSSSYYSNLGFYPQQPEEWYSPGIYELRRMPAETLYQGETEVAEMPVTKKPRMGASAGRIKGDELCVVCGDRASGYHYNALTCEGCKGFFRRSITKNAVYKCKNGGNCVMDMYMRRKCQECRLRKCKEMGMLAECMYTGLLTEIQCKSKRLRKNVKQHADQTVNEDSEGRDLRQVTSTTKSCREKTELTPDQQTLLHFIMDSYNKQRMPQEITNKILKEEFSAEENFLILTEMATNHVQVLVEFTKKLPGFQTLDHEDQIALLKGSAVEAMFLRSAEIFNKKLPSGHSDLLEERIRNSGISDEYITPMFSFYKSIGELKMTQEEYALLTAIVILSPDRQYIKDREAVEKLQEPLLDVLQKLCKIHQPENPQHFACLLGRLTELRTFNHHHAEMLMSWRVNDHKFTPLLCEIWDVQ
# Chain of Hepatocyte nuclear factor 6 (Homo sapiens) (Q9UBC0 whole entry, looked up, the tested form may be a part): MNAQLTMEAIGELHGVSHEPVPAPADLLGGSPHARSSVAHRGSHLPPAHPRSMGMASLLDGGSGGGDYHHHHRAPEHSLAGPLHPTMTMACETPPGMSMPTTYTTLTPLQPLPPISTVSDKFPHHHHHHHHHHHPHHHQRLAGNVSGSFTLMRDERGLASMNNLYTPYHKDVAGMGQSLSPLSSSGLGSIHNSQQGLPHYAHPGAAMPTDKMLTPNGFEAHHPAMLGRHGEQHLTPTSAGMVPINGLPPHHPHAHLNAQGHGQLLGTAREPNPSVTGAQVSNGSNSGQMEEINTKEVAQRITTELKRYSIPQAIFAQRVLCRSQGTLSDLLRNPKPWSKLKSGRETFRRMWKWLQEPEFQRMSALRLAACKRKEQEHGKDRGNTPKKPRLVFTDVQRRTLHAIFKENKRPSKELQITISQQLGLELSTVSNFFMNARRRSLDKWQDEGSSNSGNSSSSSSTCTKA
# Chain of Heat shock factor protein 1 (Homo sapiens) (Q00613 whole entry, looked up, the tested form may be a part): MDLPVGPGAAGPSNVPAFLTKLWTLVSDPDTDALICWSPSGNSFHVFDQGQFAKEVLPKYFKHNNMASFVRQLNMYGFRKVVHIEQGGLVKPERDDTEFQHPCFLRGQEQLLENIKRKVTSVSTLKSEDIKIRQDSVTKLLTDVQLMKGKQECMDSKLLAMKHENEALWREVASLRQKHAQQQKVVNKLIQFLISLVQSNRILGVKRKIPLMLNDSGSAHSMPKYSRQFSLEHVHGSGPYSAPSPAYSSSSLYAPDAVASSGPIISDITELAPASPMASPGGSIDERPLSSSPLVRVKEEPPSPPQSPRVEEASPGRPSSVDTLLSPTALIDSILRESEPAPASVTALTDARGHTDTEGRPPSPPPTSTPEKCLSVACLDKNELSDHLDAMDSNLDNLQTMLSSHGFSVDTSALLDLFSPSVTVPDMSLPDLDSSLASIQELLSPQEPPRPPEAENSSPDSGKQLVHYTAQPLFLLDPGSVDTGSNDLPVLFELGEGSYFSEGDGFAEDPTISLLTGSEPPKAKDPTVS
# Chain of Hypoxia-inducible factor 1-alpha (Homo sapiens) (Q16665 whole entry, looked up): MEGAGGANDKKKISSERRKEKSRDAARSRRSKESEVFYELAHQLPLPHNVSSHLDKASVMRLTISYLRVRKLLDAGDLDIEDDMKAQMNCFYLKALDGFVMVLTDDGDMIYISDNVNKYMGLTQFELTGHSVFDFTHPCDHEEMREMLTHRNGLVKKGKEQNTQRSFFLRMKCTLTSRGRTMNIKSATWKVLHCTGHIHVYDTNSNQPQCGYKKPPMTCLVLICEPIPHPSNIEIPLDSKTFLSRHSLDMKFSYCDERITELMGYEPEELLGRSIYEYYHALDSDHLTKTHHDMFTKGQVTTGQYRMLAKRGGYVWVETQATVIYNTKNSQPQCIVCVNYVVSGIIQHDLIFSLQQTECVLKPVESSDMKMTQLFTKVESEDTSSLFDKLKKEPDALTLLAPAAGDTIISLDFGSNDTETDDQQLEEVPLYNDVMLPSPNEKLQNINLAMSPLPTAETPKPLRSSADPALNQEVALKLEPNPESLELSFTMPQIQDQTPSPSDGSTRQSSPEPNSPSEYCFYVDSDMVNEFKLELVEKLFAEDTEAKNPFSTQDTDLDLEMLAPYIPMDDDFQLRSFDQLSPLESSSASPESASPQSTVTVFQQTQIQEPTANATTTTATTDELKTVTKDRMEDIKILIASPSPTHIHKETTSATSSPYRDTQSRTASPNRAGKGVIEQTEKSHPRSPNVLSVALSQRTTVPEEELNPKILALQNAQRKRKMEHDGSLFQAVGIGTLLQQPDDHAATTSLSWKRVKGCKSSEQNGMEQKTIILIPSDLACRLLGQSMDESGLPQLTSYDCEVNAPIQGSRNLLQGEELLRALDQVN
SMILES,outcome [1],outcome [2],outcome [3],outcome [4],outcome [5],outcome [6],outcome [7],outcome [8],outcome [9],outcome [10],AC50 [1],AC50 [2],AC50 [3],AC50 [6],AC50 [8],AC50 [9],AC50 [7]
CC(C)(C#N)c1cc(Cn2cncn2)cc(C(C)(C)C#N)c1,inactive,inactive,inactive,inactive,inactive,inactive,inactive,inactive,inactive,inactive,,,,,,,
c1ccc2c(c1)c1cccc3ccc4cccc2c4c31,inactive,inactive,inactive,inactive,inactive,inactive,inactive,inactive,inactive,inactive,,,,,,,
C=C(C)C(=O)OCCOC(=O)CC(C)=O,inactive,inactive,inactive,inactive,inactive,inactive,inactive,inactive,inactive,,,,,,,,
CC1CCC2CC1C2(C)C (stereo not drawn),inactive,inactive,inactive,inactive,inactive,inactive,inactive,inactive,inactive,,,,,,,,
C[Si](O[Si](C)(C)C)O[Si](C)(C)C,inactive,inactive,inactive,inactive,inactive,inactive,inactive,inactive,inactive,,,,,,,,
C=CC(=O)OCCn1c(=O)n(CCOC(=O)C=C)c(=O)n(CCOC(=O)C=C)c1=O,,,,inactive,inactive,,inactive,,,inactive,24.4 µM (active),33.4 µM (active),13 µM (active),16.8 µM (active),54.2 µM (active),9.48 µM (active),
CC(C)OP(=O)(CP(=O)(OC(C)C)OC(C)C)OC(C)C,inactive,inactive,inactive,inactive,inactive,inactive,inactive,inactive,inactive,inactive,,,,,,,
N#Cc1ccccc1,inactive,inactive,inactive,inactive,inactive,inactive,inactive,inactive,inactive,inactive,,,,,,,
CCC(C(=O)NC(N)=O)c1ccccc1 (stereo not drawn),inactive,inactive,inactive,inactive,inactive,inactive,inactive,inactive,inactive,,,,,,,,
c1cc(C(c2ccc(OCC3CO3)cc2)c2ccc(OCC3CO3)cc2)ccc1OCC1CO1 (stereo not drawn),inactive,inactive,,inactive,inactive,,,,,,,,14.7 µM (active),56.4 µM (active),12.5 µM (active),13.4 µM (active),25.3 µM (active)
CC1CCC(C(C)(C)O)CC1 (stereo not drawn),inactive,inactive,inactive,inactive,inactive,inactive,inactive,inactive,inactive,inactive,,,,,,,
Cc1ccc2n[nH]nc2c1,inactive,inactive,inactive,inactive,inactive,inactive,inactive,inactive,inactive,,,,,,,,
O=Cc1ccc(F)cc1,inactive,inactive,inactive,inactive,inactive,inactive,inactive,,inactive,,,,,,,,
CCCC(=O)C(C)=O,inactive,inactive,inactive,inactive,inactive,inactive,inactive,inactive,inactive,inactive,,,,,,,
OCCN1CCNCC1,inactive,inactive,inactive,inactive,,inactive,inactive,inactive,inactive,inactive,,,,,,,
O=S(=O)(O)c1ccc(O)c2ncccc12,inactive,inactive,inactive,inactive,inactive,,inactive,inactive,inactive,inactive,,,,,,,
CC(=O)C(C)=O,,inactive,inactive,inactive,inactive,,inactive,,inactive,,28.8 µM (active),,,,,,
COc1c(Cl)c(Cl)c(Cl)c(Cl)c1Cl,inactive,,inactive,inactive,inactive,inactive,inactive,inactive,inactive,,,,,,,,
CC(=O)OCc1ccc2c(c1)OCO2,inactive,inactive,inactive,inactive,,inactive,inactive,inactive,inactive,inactive,,,,,,,
COC(C(=O)O)c1ccccc1 (stereo not drawn),inactive,inactive,inactive,inactive,inactive,inactive,inactive,,inactive,,,,,,,,
OCc1cccnc1,inactive,inactive,inactive,inactive,inactive,,inactive,inactive,inactive,inactive,,,,,,,
CC(CC(C)(C)C)CC(C)(C)CC(C)(C)C (stereo not drawn),inactive,inactive,inactive,inactive,,inactive,inactive,inactive,inactive,,,,,,,,
CC(=O)Nc1ccc(C)cc1C,inactive,,inactive,inactive,inactive,inactive,inactive,inactive,inactive,,,,,,,,
CC(C)=CCCC(C)CC=O (stereo not drawn),inactive,inactive,inactive,inactive,inactive,,inactive,,inactive,,,,,,,,
O=C(O)CCCCCCCCCCC(=O)O,inactive,inactive,inactive,inactive,inactive,,inactive,inactive,inactive,inactive,,,,,,,
Cc1ncc([N+](=O)[O-])n1C,inactive,,inactive,inactive,inactive,inactive,inactive,inactive,inactive,,,,,,,,
C#C[C@]1(O)CC[C@H]2[C@@H]3CCC4=Cc5oncc5C[C@]4(C)[C@H]3CC[C@@]21C,,inactive,,inactive,,,,,,,23.5 µM (active),,31.2 µM (active),,58.2 µM (active),27.3 µM (active),60.9 µM (active)
